± gives the standard deviation.
Key:
Details in all cases: modulator concentration 10 µM
[1] = test system: RAW-Dual (murine macrophage reporter line); assay: NF-kB reporter (SEAP) activity fold change vs agonist alone; higher = enhanced NF-kB activity
How it was run: (§1)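 RAW-Dual murine macrophage reporter cells were plated at 50 000 per well in 384-well plates, pin-transferred compound to 10 μM final, and pre-incubated for 1 hour at 37 °C before a PRR agonist was added and the cells incubated overnight. NF-κB activity was read from supernatant SEAP with QUANTI-Blue at 620 nm absorbance, and IRF activity from Lucia luciferase with QUANTI-Luc by luminescence. Each signal was expressed as fold change by dividing by the mean agonist-only control on the same plate. Two replicate plates were averaged, with errors obtained by propagation.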

[2] = test system: RAW-Dual (murine macrophage reporter line); assay: IRF reporter (Lucia luciferase) activity fold change vs agonist alone; higher = enhanced IRF activity
How it was run: as §1

[3] = test system: RAW-Dual (murine macrophage reporter line); assay: viability score (confluency relative to resting cells, overnight) (fraction); higher = more viable, active = viable (0.7 or more)
How it was run: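 RAW-Dual macrophages in 384-well plates were incubated overnight with compound, final concentration 10 μM. Confluency images from IncuCyte were processed in IncuCyte software into two masks covering all imaged wells. The viability score is each well's confluency relative to resting cells, and a compound met the cutoff when both masks exceeded 70% of resting cells.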

[4] = agonist: CpG ODN 1826 0.5 ug/mL

| SMILES | NF-kB reporter [1, 4] | NF-kB reporter ([1]; agonist: LPS 0.1 ug/mL) | NF-kB reporter ([1]; agonist: MPLA […]) | IRF reporter ([2]; agonist: 3'3'-cGAMP 10 ug/mL) | IRF reporter ([2]; agonist: LPS 0.1 ug/mL) | IRF reporter ([2]; agonist: MPLA […]) | viability score [3] |
| --- | --- | --- | --- | --- | --- | --- | --- |
| CC#CC(=O)Nc1ccc(N2CCOCC2=O)c(C)c1 | 0.993 ± 0.062 | 1.01 ± 0.086 | 1.01 ± 0.092 | 0.961 ± 0.058 | 0.913 ± 0.084 | 0.865 ± 0.14 | 1.01 (active) |
| Cc1ccc(-c2nn(-c3ccccc3)cc2C=C(C#N)C(N)=O)o1 | 1.04 ± 0.26 | 0.991 ± 0.081 | 1 ± 0.081 | 1.01 ± 0.041 | 1.22 ± 0.2 | 1.12 ± 0.11 | 0.966 (active) |
| O=C(c1ccccc1)c1ccc2n1CCC2C(=O)O (stereo unspecified) | 0.921 ± 0.13 | 1.09 ± 0.14 | 0.895 ± 0.073 | 0.94 ± 0.048 | 1.15 ± 0.26 | 1.04 ± 0.16 | 0.996 (active) |
| COc1ccc(S(=O)(=O)NCc2cccnc2-c2cnn(C)c2)cc1Cl | 1.1 ± 0.055 | 1.15 ± 0.12 | 1.04 ± 0.06 | 1.17 ± 0.058 | 1.11 ± 0.072 | 1.04 ± 0.19 | 0.999 (active) |
| Cc1nnc(NN=Cc2ccc(Cl)c([N+](=O)[O-])c2)[nH]c1=O | 1.08 ± 0.12 | 1.02 ± 0.088 | 1.09 ± 0.045 | 1.01 ± 0.17 | 1 ± 0.082 | 1.07 ± 0.13 | 0.997 (active) |
| CCS(=O)(=O)O.COC(=O)c1ccc2c(c1)NC(=O)/C2=C(\Nc1ccc(N(C)C(=O)CN2CCN(C)CC2)cc1)c1ccccc1 | 0.115 ± 0.027 | 0.886 ± 0.044 | 2.23 ± 0.18 | 0.036 ± 0.002 | 0.177 ± 0.025 | 0.241 ± 0.028 | 0.839 (active) |
| Nc1ccc(OCc2ccccc2)cc1 | 0.977 ± 0.16 | 1.01 ± 0.1 | 0.995 ± 0.12 | 0.635 ± 0.024 | 1.03 ± 0.1 | 1.16 ± 0.17 | 1.01 (active) |
| O=C(Nc1nccs1)c1ccc2c(c1)C(=O)N(C1CCCCC1)C2=O | 1.09 ± 0.086 | 1.05 ± 0.096 | 0.878 ± 0.052 | 0.979 ± 0.032 | 1.57 ± 0.22 | 1.21 ± 0.21 | 1 (active) |
| CCN(CC)c1ccc(C=NNc2cc(N3CCOCC3)nc(N3CCOCC3)n2)cc1 | 0.894 ± 0.096 | 1.03 ± 0.11 | 0.994 ± 0.1 | 0.458 ± 0.07 | 1.28 ± 0.23 | 1.25 ± 0.17 | 0.994 (active) |
| Cc1ccc(C(=O)c2ccc(CC(=O)O)n2C)cc1 | 0.949 ± 0.071 | 1.01 ± 0.064 | 1.02 ± 0.048 | 0.995 ± 0.086 | 0.993 ± 0.1 | 1.02 ± 0.092 | 1 (active) |
| Clc1ccc(-c2nc(N3CCCCC3)nc3ccccc23)cc1 | 0.444 ± 0.033 | 0.975 ± 0.051 | 1.09 ± 0.041 | 0.839 ± 0.047 | 0.953 ± 0.073 | 1.39 ± 0.12 | 0.993 (active) |
| Cc1cc(-c2ccc(N=Cc3ccc(Cl)c([N+](=O)[O-])c3)c(C)c2)ccc1N=Cc1ccc(Cl)c([N+](=O)[O-])c1 | 1.01 ± 0.056 | 1.01 ± 0.073 | 1.02 ± 0.065 | 0.821 ± 0.031 | 1.38 ± 0.11 | 1.13 ± 0.19 | 1 (active) |
| Cc1cccc(C)c1OCC(C)N.Cl (stereo unspecified) | 1.17 ± 0.25 | 1.25 ± 0.23 | 0.953 ± 0.058 | 0.89 ± 0.061 | 1.33 ± 0.29 | 1.04 ± 0.13 | 0.968 (active) |
